Rab9 promoter act = qHTS Assay for Rab9 Promoter Activators; Huh7 Rab9 promoter-luciferase reporter, luminescence, 24 h; Potency, µM (doses to about 9.22 µM), for the others: at the highest dose activation, negative = inhibition, most hits filed as activators; 2.8% of 320,000 active; note: % of control where 0% means no effect; nearly all actives have a fitted effect of over 60% in size
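Huh7 reporter line, Rab9 promoter upstream of luciferase. Compound exposure 24 h at 37 °C in reduced-serum medium with 10% FBS. Read-out: luminescence.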
SMN2 splice up = qHTS Assay for Enhancers of SMN2 Splice Variant Expression; Potency, µM (highest dose often 46.1 µM), for inactives: at the top dose activity change, positive = activation, actives largely listed as activators; HEK293 SMN2-luciferase splicing reporter, luminescence, 30-36 h; 2.8% of 210,000 active; note: % of control where 0% means no effect; nearly all actives have a fitted effect of over 55% in size
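HEK293 cells carry an SMN2 minigene-luciferase reporter in which exon 7 inclusion puts luciferase in frame. Cells were seeded at 2000 cells/well, attached for 10-12 hours, then exposed to compounds for 30-36 hours at 37C before ONE-Glo luminescence.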
ELG1 genotoxic = qHTS screen for small molecules that induce genotoxicity in human embryonic kidney (HEK293T) cells expressing luciferase-tagged ELG1; HEK293T ELG1-luciferase reporter, luminescence, 16 h; Potency, µM (doses to about 46 µM), inactives show at the top dose activity change, positive = activation, usual class: activators; 1.3% of 330,000 active; note: % of control where 0% means no effect; nearly all actives have a fitted effect of over 60% in size
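Genotoxic stress is detected as increased luminescence from luciferase-tagged ELG1 in HEK293T cells, measured with ONE-Glo after a 16 hr treatment at 37 °C.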
FLuc counter = qHTS profiling assay for firefly luciferase inhibitor/activator using purifed enzyme and Km concentrations of substrates (counterscreen for miR-21 project); Potency, µM (series often up to 57.5 µM), without a hit: at the top dose activity change, negative = inhibition, actives largely listed as inhibitors; Luciferin 4-monooxygenase (Photinus pyralis), P08659; 6.9% of 360,000 active; purified FLuc, Km substrates, luminescence inhibition; AID 588342, 2011;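 note: plate controls were vehicle for no effect and reference inhibitor for full effect; nearly all actives have a fitted effect of over 55% in size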
Target sequence (P08659 whole entry, looked up): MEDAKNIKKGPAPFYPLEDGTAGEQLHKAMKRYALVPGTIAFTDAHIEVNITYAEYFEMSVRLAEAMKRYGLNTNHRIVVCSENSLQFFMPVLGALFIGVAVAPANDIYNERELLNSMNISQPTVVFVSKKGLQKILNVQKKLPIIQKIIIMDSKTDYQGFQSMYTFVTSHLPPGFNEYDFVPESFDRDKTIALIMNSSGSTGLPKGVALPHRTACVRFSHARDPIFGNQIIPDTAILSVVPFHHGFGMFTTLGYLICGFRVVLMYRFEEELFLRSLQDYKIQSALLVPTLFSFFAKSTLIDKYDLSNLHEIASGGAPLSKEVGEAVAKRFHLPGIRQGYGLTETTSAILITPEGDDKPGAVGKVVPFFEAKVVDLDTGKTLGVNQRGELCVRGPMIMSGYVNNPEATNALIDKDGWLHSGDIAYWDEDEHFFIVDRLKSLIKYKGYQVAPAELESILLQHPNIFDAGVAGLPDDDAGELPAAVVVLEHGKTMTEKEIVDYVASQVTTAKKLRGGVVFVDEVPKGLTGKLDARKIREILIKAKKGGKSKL
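Biochemical qHTS of compounds, final roughly 60 µM downward over six points, against 10 nM purified firefly luciferase using Km concentrations of substrates (10 uM D-luciferin, 10 uM ATP) in Tris acetate pH 7.5 buffer; luminescence output.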
NPC1 prom act = qHTS Assay for NPC1 Promoter Activators; Huh7 NPC1 promoter luciferase reporter, 24 h; Potency, µM (titrated, usually from 9.22 µM), inactives show top-dose activation, hits mostly activators; 2.4% of 320,000 active; AID 485313, 2010; note: % of control where 0% means no effect; nearly all actives have a fitted effect of over 60% in size
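Luciferase expression driven by the NPC1 promoter was measured in stably transfected Huh7 cells after a 24 h compound incubation, using a luciferase reagent and a luminescence read.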
ELG1 DNA repair = qHTS screen for small molecules that inhibit ELG1-dependent DNA repair in human embryonic kidney (HEK293T) cells expressing luciferase-tagged ELG1; Potency, µM (highest dose often 46.1 µM), for inactives: at the top dose activity change, negative = inhibition, actives largely listed as inhibitors; 2.3% of 330,000 active; HEK293T ELG1-luciferase reporter, luminescence, 16 h; DNA damage induced by 5-fluorouridine; note: % is set by controls: 0 for no effect and ±100 for the full control effect; nearly all actives have a fitted effect of over 55% in size
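Cells (2,000 per well) received 5-fluorouridine plus test compound or DMSO and were incubated 16 hr at 37 °C, 5% CO2. Luciferase activity was read by luminescence 30 min after ONE-Glo addition; signal suppression marked inhibition of damage-induced ELG1 function.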
Numbers without * were called inactive; ? = inconclusive; nt = no result given; [ ] = another dose, or the depositor's remark. Sampled rows, rich in hits. Any-hit rate of the full collection: about 9.2%. Calls come from the whole dose curve; as a rule, active = well fitted curve in the direction sought with a large enough effect; inconclusive = small, poorly fitted or top-dose-only effect, or another doubt; inactive = no such curve, though single readings can be large; an effect the other way counts as inactive or inconclusive. Potency is the fitted concentration of half-maximal effect.

SMILES	Rab9 promoter act	SMN2 splice up	ELG1 genotoxic	FLuc counter	NPC1 prom act	ELG1 DNA repair
Cc1nnc(C)n1/N=C/c1cc(Br)cc(Br)c1O	0%	nt	-1%	0%	-1%	5%
COc1cc(/C=C/c2nc3ccccc3c(=O)[nH]2)ccc1OC(F)F	?	nt	27%	?	5µM*	?
COc1cccc(C(=O)NCc2ccc3c(c2)OCO3)c1OC	0%	nt	3%	-2%	-2%	14%
COc1cccc2cc(C(=O)Nc3ccc(F)c(F)c3)c(=O)oc12	nt	2%	nt	0%	nt	nt
Cc1ccc(C(=O)Nc2ncc3c(Cl)cccc3n2)cc1	0.16µM*	0.032µM*	?	0.27µM*	?	?
CCOc1ccc(-c2cnc(NCc3cccc(Cl)c3)n2C)cc1	nt	-9%	nt	-2%	nt	nt
Cc1ccc(-n2cc(CNC(C)c3cnn(C)c3C)c(-c3ccc(F)cc3)n2)cc1 (centres undefined)	-1%	nt	-7%	15µM*	-4%	-6%
CC(C)Cn1nc(NS(=O)(=O)c2cccc3nonc23)c2cc3ccccc3nc21	-4%	nt	-3%	?	-3%	-3%
CCOc1ccc(-c2nc(CSCC(=O)NCC3CCCO3)c(C)o2)cc1 (centres undefined)	3%	nt	0%[9.26 µM]	17µM*	0%	23%
c1ccc(-c2noc(-c3ccc4ccccc4c3)n2)cc1	-15%	-9%	?	0.27µM*	-17%	?
CCN(CC(=O)Nc1c(F)cccc1F)C(=O)/C=C/c1ccc(OCC#N)c(OC)c1	-6%	nt	1%	6%	0%	1%
O=C(NC(=S)NNC(=O)c1cnccn1)c1ccc(F)cc1	-23%	-63%	0%	-2%	-10%	5.2µM*
CSc1ncccc1C(=O)OCC(=O)c1ccccc1Br	-2%	-6%	10%	8.5µM*	1%	-11%
C(=N\N1CCN(c2ccccn2)CC1)/c1ccccn1	?	nt	?	17µM*	22%	?
Cc1ccc(NC(=O)c2cc3ccccc3oc2=O)cc1S(=O)(=O)N(C)C	-34%	nt	10%	0.076µM*	-28%	?
Oc1nc(Nc2ccc(Cl)cc2Cl)sc1/C=C1\C=Nc2ccccc21	-6%	3.2µM*	-3%	-10%	1%	9%
O=C(Nc1cccc(S(=O)(=O)Nc2ccc(Cl)cc2)c1)c1cc2c(s1)CCCC2	1%	-68%	-7%	15µM*	-3%	?
Clc1ccccc1-c1nnc(-c2ccc3c(c2)OCO3)o1	1.3µM*	5µM*	-11%	2.7µM*	1.4µM*	?
CCS(=O)(=O)c1ccccc1C(=O)Nc1ccc(-c2nc3ccccc3s2)cc1	nt	nt	nt	9.5µM*	nt	nt
CCc1ccccc1NC(=O)C1CCN(C2=NS(=O)(=O)C(c3ccc(C)c(C)c3)=C2C)CC1	nt	nt	nt	-6%	nt	nt
CCn1nccc1C(=O)Nc1ccc(C(=O)OC(C)C)cc1	?	nt	15%	19µM*	?	18%
CCn1cc(C2=NC(c3ccccc3)CO2)c2ccccc21 (centres undefined)	-2%	-3%	6%	?	-6%	15%
O=C(c1csnn1)N1CCC[C@@]2(CCN(Cc3ccccc3)C2)C1	nt	2%	nt	nt	nt	nt
CCCn1cnc2c1c(=O)n(CCCCC(C)=O)c(=O)n2C	0%[46.1 µM]	15%	nt	nt	4%[46.1 µM]	nt
CCc1ccc(N2CC(c3nc4ccccc4n3Cc3ccccc3C)CC2=O)cc1 (centres undefined)	nt	nt	nt	-8%	nt	nt
SMILES	Rab9 promoter act	SMN2 splice up	ELG1 genotoxic	FLuc counter	NPC1 prom act	ELG1 DNA repair
CC1CC(C)(C)N(C(=O)CSc2ccc(-c3ccc(F)cc3)nn2)c2ccccc21 (centres undefined)	0%	-90%	-17%	-2%	-7%	?
COc1ccc(/C=C(\C#N)C(=O)N2CCOCC2)cc1Br	0%	-14%	1%	-13%	2%	0%
O=S(=O)(Nc1cccnc1Cl)c1ccc(F)cc1	-4%	nt	-5%	-1%	1%	-10%
O=C(COc1ccccc1Cl)Nc1ccc(N2CCCC2)cc1	?	nt	12%	?	8%	?
CC[C@H]1c2[nH]c3ccccc3c2C[C@@H]2C(=O)N(c3ccc(F)cc3)C(=O)N21	-3%	nt	16%	-4%	9%	8.2µM*
COc1ccc(NC(=O)C(C)n2nnc3sc(-c4ccccc4)cc3c2=O)cc1Cl (centres undefined)	nt	-1%	nt	6µM*	nt	nt
Cn1c(/C(C#N)=C/c2cccc(O)c2)nc2ccccc21	?	?	?	13µM*	28%	?
COc1ccc(-c2noc(-c3ccc4c(c3)OCO4)n2)cc1	1.1µM*	8.9µM*	?	0.95µM*	0.79µM*	?
COc1ccc(C(=O)c2c[nH]c(C(=O)NCCCn3ccnc3)c2)cc1	5%	-5%	5%	-2%	1%	6%
O=C(Nc1ccc(Br)cn1)c1ccc2ccccc2c1	1.1µM*	nt	?	1.9µM*	1.6µM*	?
CCCn1nc(NC(=O)c2cccs2)c2cc3cc(OC)ccc3nc21	6%	22%	19%	11µM*	5%	?
Cc1ccccc1NC(=O)c1nc(-c2ccncc2)no1	nt	nt	nt	-12%	nt	nt
COc1ccc(/C=C2\Oc3cc(OC(=O)N4CCOCC4)ccc3C2=O)cc1	-1%	nt	-8%	6.7µM*	28%	?
Cc1ccc2oc(=O)c3cnn(CC(=O)N(C)c4ccc(F)cc4)c3c2c1	nt	-16%	nt	-6%	nt	nt
Nc1ccc(-c2nc3c(Cl)cc(N)cc3[nH]2)cc1	-13%	-26%	-4%	21µM*	-26%	0%
COC(=O)c1c(C)[nH]c(C(=O)CSc2ccc(Cl)cc2)c1C	2.5µM*	11µM*	?	4.8µM*	4µM*	?

Screening data as filed in PubChem.
